This excerpt belongs to a sample that is enriched for hits.
DUX4 inh = blocks DUX4-driven transcriptional activation; 0.8% of 37,000 active; activity change, negative = inhibition, % (test concentration not listed); 293T-iDUX4 ZSCAN4-Gaussia luciferase reporter, 24 h; hits give low values; AID 1224904;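 active = mean inhibition of at least 10% in the main channel, exceeding the control channel by a set limit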;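 also: 0% = median of neutral control wells and -100% = median of positive control wells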
An asterisk follows results filed as active; ! = not confirmed by another sample.

SMILES	DUX4 inh
O=C(C[C@H]1CC[C@H]2[C@@H](COC[C@@H](O)CN2C(=O)Nc2cc(Cl)cc(Cl)c2)O1)N1CCCCC1	-5
COc1cccc(S(=O)(=O)N2[C@@H]3CNC[C@H]2C3c2ccc(-c3ccccc3F)cc2)c1 (some centres not stated)	3
O=S(=O)(c1ccc(F)cc1)N1CCCCN2[C@H](CO)[C@@H](c3ccc(C#CC4CC4)cc3)[C@@H]2C1	-9
COc1ccc(C#Cc2ccc([C@H]3[C@H](CO)N4CCCCN(S(=O)(=O)c5ccccc5)C[C@@H]34)cc2)cc1	-30*
COc1ccc2c3c([nH]c2c1)[C@@H](CO)N(C(=O)c1ccc(F)cc1)CC31CCN(C(=O)NC(C)C)CC1	-16*
COCC(=O)N1CC2(C1)CN(S(C)(=O)=O)[C@@H](CO)c1[nH]c3cc(OC)ccc3c12	18
COCC#Cc1cnc2c(c1)C(=O)N([C@H](C)CO)C[C@H](C)[C@@H](CN(C)C(=O)CCN1CCCCC1)O2	0
C[C@H](CO)N1C[C@H](C)[C@H](CN(C)S(=O)(=O)c2ccccc2)Oc2c(NC(=O)c3ccncc3)cccc2C1=O	3
C[C@H](CO)N1C[C@H](C)[C@@H](CN(C)Cc2ccc3c(c2)OCO3)Oc2c(NC(=O)Nc3ccc(C(F)(F)F)cc3)cccc2C1=O	1
COc1ccc(C#Cc2ccc3c(c2)[C@@H]2[C@@H](CCN2C(=O)c2ccccc2F)[C@@H](CO)N3)cc1	11
C[C@H](CO)N1C[C@H](C)[C@H](CN(C)Cc2ccc(-c3ccccc3)cc2)OCc2ccccc2-c2ccccc2C1=O	-7
COc1ccc2c3c(n(C)c2c1)[C@H](CO)N(C(C)=O)CC31CN(C(=O)c2ccccc2)C1	-30*
CC(C)(C)S(=O)N1Cc2cc(C(=O)Nc3ccc(-c4ccccc4)cc3)nc(-c3cccc(-c4cccc(F)c4)c3)c2[C@@H]1CCO (some centres not stated)	1
COc1cccc(S(=O)(=O)N2CCCCN3[C@H](CO)[C@@H](c4ccc(-c5cccnc5)cc4)[C@H]3C2)c1	-8
O=C(C[C@@H]1CC[C@H]2[C@@H](COC[C@@H](O)CN2C(=O)c2cnccn2)O1)NCc1ccc(F)cc1	12
CN(C)CC(=O)Nc1ccc2c(c1)[C@@H]1C[C@H](CC(=O)NCc3ccc4c(c3)OCO4)O[C@H](CO)[C@@H]1O2	1
OC[C@@H]1[C@H](c2ccc(C#Cc3ccccc3F)cc2)[C@H]2CN(CC3CCOCC3)CCCCN12	-21*
O=C1CN(S(=O)(=O)c2ccccc2)C[C@@H]2[C@H](c3ccc(C4=CCCC4)cc3)[C@@H](CO)N12	3
COc1cccc(S(=O)(=O)N2CCCCN3[C@H](C2)[C@H](c2ccc(-c4cccnc4)cc2)[C@@H]3CO)c1	-35*
CCCC(=O)N1CCC2(CC1)CN(C(=O)CN1CCOCC1)[C@H](CO)c1c2c2ccc(OC)cc2n1C	10
CCCC#Cc1ccc([C@@H]2[C@H](CO)N3CCCCN(S(=O)(=O)Cc4ccccc4)C[C@@H]23)cc1	-9
CC(=O)N1[C@H](CO)[C@@H]2c3ccccc3N(S(=O)(=O)c3ccc(F)cc3)C[C@@H]21	-1
CC(=O)N1CC(=O)N2[C@H](CO)[C@@H](c3ccc(C#Cc4cccnc4)cc3)[C@H]2C1	0
COCC(=O)N1CC2(C1)[C@H](c1ccc(-c3ccccc3)cc1)[C@H](CO)N2C(=O)COC	1
O=C(Cc1ccccc1)N1C[C@@H]2[C@H](c3ccccc31)[C@@H](CO)N2C(=O)c1cccc(F)c1	-1
SMILES	DUX4 inh
O=C(c1cccc(F)c1)N1CC[C@@H]2[C@H]1c1cc(C#Cc3ccc(F)cc3)ccc1N[C@@H]2CO	-14*
CCCNC(=O)N1CC(=O)N2[C@@H](CO)[C@H](c3ccc(-c4cccc(C)c4)cc3)[C@@H]2C1	5
O=C(C[C@@H]1C[C@@H]2c3cc(NC(=O)Cc4ccncc4)ccc3O[C@@H]2[C@H](CO)O1)NCc1cc(F)ccc1F	7
O=C(c1ccc2c(c1)OCO2)N1CC[C@@H]2[C@H](CO)Nc3ccc(C#Cc4ccccc4)cc3[C@@H]21	-54*
C[C@H](CO)N1C[C@H](C)[C@H](CN(C)Cc2ccc(C(F)(F)F)cc2)OCCCC[C@H](C)Oc2ccc(NC(=O)c3ccccc3)cc2C1=O	-1
CN(C)C(=O)c1ccc(-c2ccc(C3[C@@H]4CN(Cc5cncnc5)C[C@H]3N4)cc2)cc1 (some centres not stated)	17
CCC(=O)N1CC2(C1)CN(C(=O)NC1CCCC1)[C@H](CO)c1c2c2ccc(OC)cc2n1C	10
Cc1ccccc1-c1ccc([C@@H]2[C@@H](CO)N3CCCCN(S(C)(=O)=O)C[C@H]23)cc1	3
COc1cccc(S(=O)(=O)N2CCCCN3[C@@H](CO)[C@@H](c4ccc(C#CC5CC5)cc4)[C@@H]3C2)c1	6
COc1ccc2c3c(n(C)c2c1)[C@@H](CO)N(C(=O)C1CCCC1)CC31CCN(C(=O)CC2CC2)CC1	11
O=C(C[C@@H]1CC[C@H]2[C@@H](COC[C@H](O)CN2C(=O)c2cnccn2)O1)NCc1ccc(F)cc1	5
CO[C@H]1CC[C@@H]2CCOc3ccc(C#N)cc3C(=O)N(C)C[C@H](OC)[C@@H](C)C(=O)N(C)C[C@@H]1O2	-2
O=C(C1CC1)N1CCCCN2[C@@H](CO)[C@H](c3ccc(-c4cccc(F)c4)cc3)[C@@H]2C1	0
COc1cccc(-c2ccc([C@@H]3[C@@H](CO)N4C(=O)CN(C(=O)NC(C)C)C[C@H]34)cc2)c1	17
CNC(=O)C[C@@H]1CC[C@H]2[C@@H](COC[C@H](O)CN2C(=O)c2ccc3c(c2)OCO3)O1	5
O=C(C[C@@H]1C[C@H]2c3cc(NC(=O)Nc4ccc(C(F)(F)F)cc4)ccc3O[C@H]2[C@H](CO)O1)NCc1ccc2c(c1)OCO2	-47*
N#Cc1ccc(-c2ccc(C3[C@@H]4CN(C(=O)Nc5ccc(C(F)(F)F)cc5)C[C@H]3N4)cc2)cc1 (some centres not stated)	-49*!
COc1cccc(NC(=O)N2CC(=O)N3[C@@H](CO)[C@H](c4ccc(C#CC5CCCCC5)cc4)[C@@H]3C2)c1	-47*
O=C(C[C@@H]1C[C@H]2c3cc(NC(=O)CC4CC4)ccc3O[C@H]2[C@H](CO)O1)NCc1cc(F)ccc1F	-3
CC(=O)N1CC2(C1)[C@H](c1ccc(-c3cccc(F)c3)cc1)[C@@H](CO)N2CC1CC1	2
Cc1ccccc1-c1ccc([C@@H]2[C@H]3CN(C(=O)Nc4cccc(F)c4)CCCCN3[C@H]2CO)cc1	-43*
CC(=O)N1CC[C@@H]2[C@@H](CO)Nc3ccc(C#Cc4ccccc4F)cc3[C@@H]21	4
COc1cc(CN2CC3(CCN(C(=O)NC(C)C)CC3)c3c(n(C)c4cc(OC)ccc34)[C@@H]2CO)cc(OC)c1	-5
O=C(c1ccncc1)N1CC2(C1)[C@H](c1ccccc1)[C@H](CO)N2CC1CC1	12
Cc1cccc(-c2ccc(C3[C@@H]4CN(Cc5cccnc5)C[C@H]3N4)cc2)c1 (some centres not stated)	20
O=C(C[C@@H]1C[C@@H]2c3cc(NC(=O)Cc4ccncc4)ccc3O[C@@H]2[C@@H](CO)O1)NCCc1ccccc1	3
O=C(C1CC1)N1CC2(C1)[C@H](c1ccccc1)[C@H](CO)N2Cc1cncnc1	0
